The values that follow come from PubChem BioAssay.

Experiment [1] in a line: inhibitors of mutant huntingtin aggregation, primary screen, imaging, exon1htt(103Q)mCFP cells, high-content imaging (AID 483;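 active means visual image review flags a hit and inhibition of aggregation exceeds 20%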;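 further: compound exposure lasted 3 days before fixation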;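 on nuclei count: percent of the per-plate median nuclei count of sample wells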). To be noted: exon1htt(103Q)mCFP cell line, aggregate imaging, at 2 µM; inhibition of aggregation: stronger effect = higher value; nuclei count: measured here: cell count, toxicity.
Experiment [2] is described as follows: inhibitors of E-selectin induction by TNFa, primary screen, imaging, HUVEC, immunofluorescence, MLSMR starter and 10KST1 sets (AID 487;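 active means visually confirmed hit in the image check and inhibition above 20%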;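 on inhibition: signal is fraction of cell area covered by stained E-selectin grains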;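 on nuclei count: 100% = median nuclei count of all wells on the same plate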). To be noted: HUVEC TNFalpha-induced E-selectin immunofluorescence imaging, at 2 µM; inhibition: stronger effect = higher value; nuclei count: measured here: cell number, toxicity.
Experiment [3] is described as follows: DUSP6 inhibitors restoring Erk phosphorylation by chemical complementation, primary imaging in DUSP6-transfected HeLa (AID 609;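 active means compounds giving at least 50% inhibition in the cell-based MKP-3 phosphatase rescue imaging test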;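 on inhibition: phospho-Erk level distribution per well compared with pooled transfected vehicle control wells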). To be noted: HeLa MKP-3 transfected, phospho-Erk imaging KS statistic, at 10 µM, cells stimulated with TPA for 15 min.
For experiment [4], the target named is Dual specificity protein phosphatase 6 (Homo sapiens) (UniProt Q16828). The description is as above. To be noted: HeLa MKP-3 transfected, phospho-Erk imaging KS statistic; at 10 µM; stronger effect = higher value; cells stimulated with TPA for 15 min.
Experiment [5] concerns the target Voltage-gated potassium channel subunit beta-2 (Rattus norvegicus) (UniProt P62483). In words: KvBeta enzyme negative modulators, primary screen, biochemical, NADPH fluorescence (AID 622;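 active means fluorescence slope higher than the sample average by over 3 SD, cut at about -0.22 in these data, passing the limit was not always enough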;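 further: slope of raw intensity against log time taken from 70 to 1610 s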). To be noted: recombinant KvBeta, 4-cyanobenzaldehyde reduction, at 10 µM, stronger effect = higher value.
Experiment [6] shares this target. In words: KvBeta positive modulators, primary screen, biochemical, NADPH fluorescence (AID 623;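 active means NADPH fluorescence slope more negative than the mean of all samples by about 3 SD, 99.7% confidence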;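 further: fluorescence intensity change per second fitted from 20 to 320 s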). To be noted: Recombinant KvBeta, NADPH fluorescence decrease slope, 10 min; at 10 µM; stronger effect = lower value.
In experiment [7] the target is Alpha-2C adrenergic receptor (Homo sapiens) (UniProt P18825). Description: modulators of alpha2C/GIRK thallium flux, primary screen, cell-based, HEK293 alpha2C/GIRK1/2 (AID 624;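 active means fluorescence slope after compound addition differing from the mean of all screened samples at 99.7% confidence, in either direction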;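 further: slope of fluorescence ratio to pre-addition baseline per second over 15 to 24 s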). To be noted: thallium flux BTC fluorescence, at 10 µM, actives lie on both sides.
A short description of experiment [8]: inhibitors of larval lipid processing in zebrafish, primary screen, whole organism, PED6 fluorescence, gall bladder and intestine (AID 686;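 active means a full or partial loss of lipid-probe fluorescence in the fish gall bladder, intestine or both, judged by eye; inactive means no fluorescence loss, or compound toxic to the fish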;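 further: larvae 5 to 7 days old with five fish per well; signal comes from phospholipase A2 cleavage of quenched PED6 carried via bile; overnight exposure to compound and PED6 before scoring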). To be noted: Zebrafish larvae PED6 lipid processing, fluorescence scoring; screened at 20 µM (by protocol).
Experiment [9] is described as follows: inhibitors of Chlamydomonas gravitaxis, primary screen, whole organism, Chlamydomonas reinhardtii, WT vs cilia-less mutant, absorbance, 96-well (AID 463189).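 Further: 0% = wild type cc124 cells in DMSO and 100% = ciliumless bld1 mutant cells.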 To be noted: OD600 absorbance, 2 days, at 10 µM, stronger effect = higher value.
A short description of experiment [10]: inhibitors of Sendai virus-induced IRF3 signaling, primary screen, TLR/RLR signaling modifier project, cell-based, Sendai virus stimulus, luciferase, 10K MLSCN set (AID 602276;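 active means inhibition at or above 50% at 10 µM; inactive means inhibition below 50%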;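 further: firefly luciferase from ISG56 promoter only with Renilla not read in this screen; 0% = Sendai virus plus DMSO and 100% = medium plus DMSO without virus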). To be noted: HEK293 RL24 IRF3 luciferase reporter, at 10 µM, stronger effect = higher value.
The nature of experiment [11]: inhibitors of poly I:C-induced TLR3 signaling, primary screen, cell-based, poly I:C stimulus, luciferase, 10K MLSCN set (AID 602277;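 active means inhibition of the reporter signal at or above 50%; inactive means inhibition below 50%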). To be noted: HEK293-TLR3 RL24 IRF3 luciferase reporter, at 10 µM, stronger effect = higher value. A general note: A reporter such as luciferase makes a cellular process visible.
Setting [12] is: measured here: cell density z-score.
Where [13] appears, read: measured here: nuclear c-Myc green intensity z-score.
Where [14] appears, read: measured here: nuclear pErk red intensity z-score, stronger effect = higher value.

Structures are written as SMILES. Several values for one entry are separate records, joined by “and”; a condition that tells them apart may be missing. Equal entries are not always repeated. Activity calls are given as the source filed them.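 How the source made its calls, unless noted: active means inhibition at or above 50% relative to wild type and mutant plate controls; inactive means inhibition below 50%.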

Dual specificity protein phosphatase 6 (Homo sapiens), sequence (Q16828 whole entry, looked up): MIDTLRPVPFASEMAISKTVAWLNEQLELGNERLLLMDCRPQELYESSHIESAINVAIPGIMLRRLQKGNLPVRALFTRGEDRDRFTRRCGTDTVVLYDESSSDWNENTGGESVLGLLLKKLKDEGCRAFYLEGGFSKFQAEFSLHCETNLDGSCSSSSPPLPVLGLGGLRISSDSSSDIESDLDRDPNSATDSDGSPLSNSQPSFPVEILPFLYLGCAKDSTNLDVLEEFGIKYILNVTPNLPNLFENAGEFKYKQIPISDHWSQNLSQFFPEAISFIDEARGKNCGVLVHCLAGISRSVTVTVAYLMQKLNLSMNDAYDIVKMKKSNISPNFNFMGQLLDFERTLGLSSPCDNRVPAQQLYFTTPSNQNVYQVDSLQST
Alpha-2C adrenergic receptor (Homo sapiens), sequence (P18825 whole entry, looked up): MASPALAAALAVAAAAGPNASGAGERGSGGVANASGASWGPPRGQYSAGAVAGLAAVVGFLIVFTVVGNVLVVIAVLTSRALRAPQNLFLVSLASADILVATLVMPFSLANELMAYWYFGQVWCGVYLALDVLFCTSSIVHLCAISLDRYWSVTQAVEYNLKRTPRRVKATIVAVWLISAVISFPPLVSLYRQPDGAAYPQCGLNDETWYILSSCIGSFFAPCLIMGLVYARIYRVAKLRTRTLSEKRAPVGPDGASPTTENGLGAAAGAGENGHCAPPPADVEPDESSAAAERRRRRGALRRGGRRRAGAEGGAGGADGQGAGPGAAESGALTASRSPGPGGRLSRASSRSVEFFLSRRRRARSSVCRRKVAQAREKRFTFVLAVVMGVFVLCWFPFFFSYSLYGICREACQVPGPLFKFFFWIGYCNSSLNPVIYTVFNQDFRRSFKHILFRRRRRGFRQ
Voltage-gated potassium channel subunit beta-2 (Rattus norvegicus), sequence (P62483 whole entry, looked up): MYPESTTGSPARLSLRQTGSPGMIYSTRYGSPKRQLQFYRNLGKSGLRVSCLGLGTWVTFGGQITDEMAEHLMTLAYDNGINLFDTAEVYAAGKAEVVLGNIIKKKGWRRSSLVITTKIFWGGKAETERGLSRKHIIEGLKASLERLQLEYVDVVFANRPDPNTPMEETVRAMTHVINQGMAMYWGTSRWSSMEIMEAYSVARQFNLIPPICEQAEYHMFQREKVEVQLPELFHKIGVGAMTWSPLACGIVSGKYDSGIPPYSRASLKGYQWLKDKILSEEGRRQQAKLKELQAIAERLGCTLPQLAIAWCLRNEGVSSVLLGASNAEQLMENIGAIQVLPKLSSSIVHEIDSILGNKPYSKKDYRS

The inhibition is the drop in the measured response relative to a control, in per cent. As to `CC1CCc2cc(F)cc3c(=O)c(C(=O)O)cn1c23` (stereo not given), in experiment [1], the inhibition of aggregation is 3.7% (inactive). Further, the nuclei count in experiment [1] worked out at 100%; in [2], 114%. Moreover, the inhibition was -103% (inactive) in [2]; 13.3% (inactive) in [4]; -5.13% (inactive) in experiment [9]; 9.82% (inactive) in experiment [10]; 32.9% (inactive) in [11]. For the same compound, the z-score was -0.137 in experiment [3] (setting [12]), -0.228 in experiment [3] (setting [13]) and 0.466 in [3] (setting [14]). The fluorescence slope in [5] was -0.526 (inactive). In addition, in [6], the NADPH fluorescence slope is -7.5e-05 (inactive). Further, the slope in experiment [7] is 0.00491 (inactive). The call in experiment [8] was inactive.

`Nc1ccc(C(=O)O)c(O)c1`: the inhibition of aggregation in [1] is 3.1% (inactive) and 6.7% (inactive). For the same compound, the nuclei count was 99.9% and 81.7% in experiment [1]; 121% and 120% in experiment [2]. For the same compound, the inhibition in [2] was -66.9% (inactive) and -44% (inactive); in experiment [4], 3.59% (inactive) and 13.3% (inactive); in experiment [9] it was -10.5% (inactive) and -2.41% (inactive); in experiment [10], 5.21% (inactive) and 16.9% (inactive); in [11] it was 9.44% (inactive) and 29.7% (inactive). Further, the z-score in experiment [3] (setting [12]) was 0.96 and 0.975; in [3] (setting [13]), -0.574 and 0.166; in [3] (setting [14]), 0.314 and -1.51. The fluorescence slope in experiment [5] is -0.483 (inactive) and -0.504 (inactive). Further, in [6], the NADPH fluorescence slope was -1.6e-05 (inactive) and -1e-05 (inactive). Besides, the slope in [7] is 0.00463 (inactive) and 0.00637 (inactive). Moreover, the compound was called inactive in experiment [8].

Turning to `COC(=O)Nc1nc2ccc(C(=O)c3ccccc3)cc2[nH]1`, the inhibition of aggregation in experiment [1] is -1.2% (inactive). In addition, the nuclei count in [1] was 34.6%; in experiment [2], 112%. Moreover, the inhibition in experiment [2] was -48.7% (inactive); in experiment [4], 21.2% (inactive); in experiment [9], -3.25% (inactive); in experiment [10], 17.6% (inactive); in experiment [11], 46.8% (inactive). For the same compound, the z-score was 1.8 in experiment [3] (setting [12]), -0.197 in [3] (setting [13]) and -0.901 in [3] (setting [14]). For the same compound, in [5], the fluorescence slope is -0.437 (inactive). In experiment [6], the NADPH fluorescence slope is -9.9e-05 (inactive). Also, in experiment [7], the slope is 0.0038 (inactive). Further, in experiment [8], the compound was called inactive.

As for `COc1cc(C2Oc3cc(C4Oc5cc(O)cc(O)c5C(=O)C4O)ccc3OC2CO)ccc1O` (stereo not given), the inhibition of aggregation in experiment [1] was 15.4% (inactive). Moreover, the nuclei count in [1] amounted to 94.5%; in experiment [2], 118%. Besides, the inhibition is -86.6% (inactive) in [2]; -8.38% (inactive) in experiment [4]; -8.52% (inactive) in [9]; -16.8% (inactive) in [10]; -16.2% (inactive) in experiment [11]. Besides, the z-score in experiment [3] (setting [12]) is -0.357; in experiment [3] (setting [13]), 0.711; in experiment [3] (setting [14]), -0.479. Further, the fluorescence slope in experiment [5] was -0.479 (inactive). For the same compound, the NADPH fluorescence slope in experiment [6] was 1.9e-05 (inactive). The slope in [7] was 0.00477 (inactive). In addition, in experiment [8], the result was inactive.

`CCc1cccc2c3c([nH]c12)C(CC)(CC(=O)O)OCC3` (stereo not given): the inhibition of aggregation in [1] is 3.6% (inactive). Besides, the results for the nuclei count in experiment [1] and in experiment [2] were 111% and 126%, respectively. Besides, the inhibition in experiment [2] was -122% (inactive); in experiment [4] it was -0.493% (inactive); in [9], -6.89% (inactive) and 27.4% (inactive); in experiment [10] it was 10.1% (inactive); in experiment [11], 33.6% (inactive). In addition, the z-score in experiment [3] (setting [12]) is -0.0395; in experiment [3] (setting [13]), 0.0959; in [3] (setting [14]), -0.905. In addition, the fluorescence slope in [5] is -0.442 (inactive). Besides, the NADPH fluorescence slope in experiment [6] is -6.2e-05 (inactive). The slope in experiment [7] was 0.00464 (inactive). The compound was classed as inactive in [8].

As for `CCOc1ccc2nc(S(N)(=O)=O)sc2c1`, the inhibition of aggregation in experiment [1] was -4.8% (inactive). For the same compound, the nuclei count in [1] worked out at 112%; in experiment [2], 127%. For the same compound, the inhibition in experiment [2] was -20.9% (inactive); in [4], 21.2% (inactive); in [9], 31% (inactive); in experiment [10], 3.12% (inactive); in [11] it was -17% (inactive). Also, the z-score in experiment [3] (setting [12]) is 1.44; in experiment [3] (setting [13]) it was 0.726; in experiment [3] (setting [14]), -0.916. Moreover, the fluorescence slope in experiment [5] is -0.485 (inactive). In addition, the NADPH fluorescence slope in [6] was -5.5e-05 (inactive). The slope in experiment [7] is 0.00518 (inactive). Further, in experiment [8], the compound was classed as inactive.

Turning to `CCCc1cc(=O)[nH]c(=S)[nH]1`, the inhibition of aggregation in [1] was 6.2% (inactive). Moreover, the nuclei count in experiment [1] is 105%; in experiment [2], 126%. Moreover, the inhibition is -113% (inactive) in [2]; 15.3% (inactive) in experiment [4]; -10.4% (inactive) in [9]; 10.3% (inactive) in [10]; 30.1% (inactive) in [11]. The z-score in [3] (setting [12]) was 0.461; in experiment [3] (setting [13]) it was -0.47; in experiment [3] (setting [14]), -0.798. The fluorescence slope in experiment [5] is -0.468 (inactive). The NADPH fluorescence slope in experiment [6] is -6.3e-05 (inactive). The slope in [7] is 0.00437 (inactive). For the same compound, the outcome in experiment [8] was inactive.

Take `c1ccc2c(c1)CCCC2C1=NCCN1` (stereo not given): the inhibition of aggregation in experiment [1] is -2.2% (inactive). For the same compound, the nuclei count came out at 106% in experiment [1] and 112% in experiment [2]. For the same compound, the inhibition is -52.5% (inactive) in experiment [2]; 5.79% (inactive) in [4]; 8.79% (inactive) and 22.7% (inactive) in experiment [9]; 12.1% (inactive) in experiment [10]; 48.1% (inactive) in [11]. Besides, the z-score in experiment [3] (setting [12]) is -1.5; in [3] (setting [13]) it was 0.768; in [3] (setting [14]), 0.367. Further, the fluorescence slope in experiment [5] is -0.464 (inactive). Besides, the NADPH fluorescence slope in experiment [6] is -5e-05 (inactive). The slope in experiment [7] was 0.00529 (inactive). Further, the call in experiment [8] was inactive.

As to `COc1ccc(CN(CCN(C)C)c2ccccn2)cc1`, the inhibition of aggregation in experiment [1] is -1.2% (inactive). Besides, the figures for the nuclei count in [1] and in experiment [2] were 105% and 113%, respectively. Further, the inhibition in experiment [2] was -37.9% (inactive); in [4], 3.45% (inactive); in experiment [9] it was 3.64% (inactive) and 20.5% (inactive); in experiment [10] it was 16.8% (inactive); in experiment [11] it was 30.1% (inactive). The figures for the z-score in experiment [3] (setting [12]), in [3] (setting [13]) and in experiment [3] (setting [14]) were -0.442, -0.558 and 1.54, respectively. Also, in [5], the fluorescence slope is -0.507 (inactive). The NADPH fluorescence slope in [6] was 9.4e-06 (inactive). Besides, the slope in experiment [7] was 0.00533 (inactive). Besides, the compound was classed as inactive in experiment [8].

As for `CCc1oc2ccccc2c1C(=O)c1cc(Br)c(O)c(Br)c1`, in experiment [1], the inhibition of aggregation is -4.4% (inactive). Further, the nuclei count came out at 98% in experiment [1] and 132% in [2]. Besides, the inhibition in experiment [2] is -113% (inactive); in experiment [4], 17.3% (inactive); in experiment [9], 129% (active); in experiment [10] it was 18.5% (inactive); in experiment [11], 30.1% (inactive). Also, the figures for the z-score in [3] (setting [12]), in experiment [3] (setting [13]) and in [3] (setting [14]) were 0.0952, 0.368 and 0.987, respectively. In addition, the fluorescence slope in experiment [5] is -0.429 (inactive). Also, in [6], the NADPH fluorescence slope is 3.1e-06 (inactive). In addition, the slope in experiment [7] is 0.00421 (inactive). For the same compound, in [8], the outcome was “inactive; toxic”.
